In the supplement of paper PMC6555819:

tested on: PPARg:RXRa 90nM:30nM, anti-RXR (NR concentration 90 nM, RXRa partner concentration 30 nM); assay: PBM binding z-score (relative to random genomic background probes); higher = stronger binding; sequences stand for … in GC…GCGATTGACAGCGTAGAATGAAGG
Procedure, shortened: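 Custom Agilent 4×180K protein-binding microarrays carried double-stranded probes. Their 34-nt variable regions held direct-repeat seeds, single-nucleotide variants, half-site ablations and random human genomic background sequences. Arrays were incubated 1 h with ligand-free nuclear receptor dimers in PBS pH 7.4, 2% milk, 0.02% Triton X-100, 1 mM DTT, 0.2 mg/mL BSA and 0.4 mg/ml salmon testes DNA. Antibodies against each partner (one per run) detected binding, and scanned fluorescence was regression-normalized. Binding z-scores use random background probes as reference.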

Going from GCTTGGAGATCAAGGTTAAGAAAGACTAAGCTAA to CCGAGTAGGTTATGGGGCATCCAGGCAACGGTGA, the PBM binding z-score rises from 0.671 to 4.17.

First: CCTTACGGGTCACGAGGTTATAGCACGACGAGCG
Second: CCTCCTGGGCCAAAGGTCATTGATTCCAATGCTC
The PBM binding z-score of the first is lower: 5.31 for the first, 10.1 for the second.

First: GATACCGGGTCAGCTAGAGGCCAGAGTATGGAAA
Second: AGAACGAGGGCACGCTGAGTTGACAGCAGAGTAG
The PBM binding z-score of the first is higher: 1.18 for the first, 0.731 for the second.

Going from CGAATTAGGTCAGAACAGGACAGTGAAGGATGAT to CGAACTAGGTCATCGACAGGACAGTGAATAGTAA, the PBM binding z-score rises from 3.65 to 5.7.

Going from ATCGAAAGGTCGAGGTGGGTATAGAGAAAGGGAA to TAGCCTAGGTCAGATCGGGCCACTATACGCTATA, the PBM binding z-score falls from 1.97 to 0.49.

First: ACTCGGAGGACAAAGGTCAGACCTACGCCAGTGA
Second: AGACCGAGGGCAATGAGTTGATAGCACGGGTGGC
The PBM binding z-score of the first is higher: 6.85 for the first, -0.435 for the second.

Going from TGAACGAGGTTAAAGATCAGGGAACGTGGCGTCG to CCTAGTTAGTCAGGAGGTCACACACCGGATATGA, the PBM binding z-score falls from 6 to 2.16.

Compared with CAAACTAGGTCACGAAAGGTCCAAGTCGAATGAC, CAACCAAGGTGAACAAGGTCGTTGATTACTATTC is lower in PBM binding z-score: 7.28 for the first, 0.789 for the second.

Compared with AGAATGACGTTACCAAAGATCAGGGAAACGCTTG, GCTGCTAGTTCAGGTTGGTCAGCTAACGGGTACG is lower in PBM binding z-score: 0.17 for the first, -0.226 for the second.

Compared with ACTCGGAGGACCAAGGTCAGAGCTACGCCAGTGA, TAGCCTAGGTCATTCACGGGCCAGTATAGAAAGC is higher in PBM binding z-score: 0.773 for the first, 1.74 for the second.

Compared with TAGCCTAGGTCATGCAGGGGCCAGTATAGAAAGC, TCGAGTAGGATACCAATGGGGCATTCAGCTTTCT is lower in PBM binding z-score: 1.5 for the first, 0.306 for the second.

Compared with TCCTATAGGTAAACAGGTGAAAGTCCGTAAGTTA, GCGACTGGGGCATCAGCCGGTTACCATAACTTAA is lower in PBM binding z-score: 3.17 for the first, -0.0776 for the second.

First: CCTAGCAGGCCAATCTGCGTCACTCAAGGCTTGA
Second: CGAACTAGGTCAAGGGCAGTGAATCTCCGCACGC
The PBM binding z-score of the first is lower: -1.21 for the first, 6.89 for the second.

Compared with ACTCGCAGGACAAAGGTCAGAGCTACGCCAGTGA, GATACACGGTCAGCTAGAGGCCAGAGTATGGAAA is lower in PBM binding z-score: 6.99 for the first, -0.205 for the second.

Compared with CCTAGCAGGCCCATCTGGGTCACTCAAGGCTTGA, ATCTCTAGGTAAAAGTTCAGTGGATCCCGAGGAT is higher in PBM binding z-score: -0.217 for the first, 8.5 for the second.

First: TCTTGTAGATCAAAGGTTATGAAAGCCGAAGCCT
Second: CGTCCAAGGTCATAGGAGGTCCGTGAAGACAGAT
The PBM binding z-score of the first is higher: 8.56 for the first, 3.67 for the second.

First: CCGACTGGGGCAAGGTTAGCATAACGCACAGCCA
Second: CGTCAAAGTTCAACTAAGGTAACGGAAAGCACGC
The PBM binding z-score of the first is lower: 2.39 for the first, 4.58 for the second.

Compared with AACACAGGGTCACTAGGCCAGAGTAGGTACGAAT, GCTTGTAGATCAAGATTAAGAAAGACTAAGCTAA is lower in PBM binding z-score: 5.42 for the first, -0.334 for the second.

Compared with GCATAGAGGTAATACAAGGTGAAAGTCCGATTGT, AGTCAAGGTTCACTAGGTAACGTAAGATTCAGCT is higher in PBM binding z-score: 0.729 for the first, 3.65 for the second.

First: TCTTGTAGATCAATAGAGGTTAAGAATGTGCGCT
Second: CCTATTAGTTGACCATAAGGGCTACCGAAGCTCG
The PBM binding z-score of the first is higher: 1.97 for the first, 0.0475 for the second.
